Results filed as inconclusive are left out. Entries that show only a call come without a potency. The source made the active and inactive calls. The call rests on the fitted dose curve.

D(2) dopamine receptor (Homo sapiens), sequence (P14416 whole entry, looked up): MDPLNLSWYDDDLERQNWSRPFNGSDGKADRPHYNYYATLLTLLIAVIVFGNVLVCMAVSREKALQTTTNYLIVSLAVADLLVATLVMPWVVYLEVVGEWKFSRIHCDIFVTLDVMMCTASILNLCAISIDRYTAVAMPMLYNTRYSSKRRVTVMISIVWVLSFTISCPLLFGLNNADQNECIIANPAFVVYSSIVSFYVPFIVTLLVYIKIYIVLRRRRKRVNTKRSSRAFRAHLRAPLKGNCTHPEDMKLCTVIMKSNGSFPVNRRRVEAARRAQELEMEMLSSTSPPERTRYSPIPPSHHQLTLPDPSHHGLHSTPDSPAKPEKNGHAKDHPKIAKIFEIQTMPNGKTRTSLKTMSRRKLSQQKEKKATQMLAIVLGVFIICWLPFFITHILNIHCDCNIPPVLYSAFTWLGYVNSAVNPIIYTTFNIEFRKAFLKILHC

This assay has as its target D(2) dopamine receptor (Homo sapiens) (UniProt P14416). In words: Dopamine D2 receptor (DRD2) small molecule agonists, cell-based qHTS assay (AID 1963594). Further: nearly all actives have a fitted effect of over 35% in size. As to conditions: HEK293-DRD2 cAMP HTRF, agonist mode, 30 min; series mostly up to 92.4 µM; activation: at the top concentration. The method in brief:
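HEK293 cells stably expressing DRD2 were cultured 24 h at 37 C, then given Ro20-1724 (0.1 mM final) and compounds for 10 min at room temperature. NKH477 (200nM) was then added for 30 min. cAMP was read by HTRF.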
(In general: In qHTS, concentration-response curves come from the screen itself.)
Take `N#Cc1ccccc1`: the Potency entry is “inactive”.
For the compound `C=C(CC(=O)O)C(=O)O`, the Potency result was “inactive”.
Same read-out and setting: the same measure for `O=C(OCC1CCC2OC2C1)C1CCC2OC2C1` (centres undefined): “inactive”; for `CC(=O)NS(=O)(=O)c1ccc(N)cc1`: “inactive”.
For the compound `Cc1cc(CC(=O)O)n(C)c1C(=O)c1ccc(Cl)cc1`, the Potency result was “inactive”.
As to `CCCCNS(=O)(=O)c1ccccc1`, the Potency entry was “inactive”.
For `C[C@]12C=CC(=O)C=C1CC[C@H]1[C@@H]3C[C@@H](O)[C@](O)(C(=O)CO)[C@@]3(C)C[C@H](O)[C@@]12F`, the “activation” value was 2.26% (inactive).
On the same count and under the same terms, the figure for `Cc1cc(C)c(O)c(C)c1` is 3.44% (inactive).
Take `Nc1ccc(S(=O)(=O)Nc2cnc3ccccc3n2)cc1`: the Potency result was “inactive”.
Regarding `COC(=O)[C@H]1[C@H]2C[C@@H]3c4[nH]c5cc(OC)ccc5c4CCN3C[C@H]2C[C@@H](OC(=O)c2cc(OC)c(OC)c(OC)c2)[C@@H]1OC`, the Potency result is “inactive”.
For `c1ccc2cc(Nc3ccc(Nc4ccc5ccccc5c4)cc3)ccc2c1`, the “activation” value is 12.9% (inactive).
Turning to `COc1ccc([C@@H]2CC(=O)c3c(O)cc(O[C@@H]4O[C@H](CO[C@@H]5O[C@@H](C)[C@H](O)[C@@H](O)[C@H]5O)[C@@H](O)[C@H](O)[C@H]4O)cc3O2)cc1OC`, the Potency result was “inactive”.
Same read-out and setting: the same measure for `CC(=O)N[C@@H](CS)C(=O)O`: “inactive”; for `OCC1CCCO1` (centres undefined): “inactive”.
With `CC(=O)OCc1ccc2c(c1)OCO2`, the Potency result was “inactive”.
The same measure, in the same setting: the same measure for `Cc1cc(C)c(C)cc1C`: “inactive”; for `Oc1c(Cl)cc(Cl)c(Cl)c1Cl`: “inactive”; for `CC1(C)C(=O)N(Cl)C(=O)N1Cl`: “inactive”.
Take `Cc1ccc(C)c(O)c1`: the Potency result was “inactive”.
Consider `NC(N)=S`, for which the Potency entry is “inactive”.
For the compound `CCCCCCCCCCO`, the Potency result was “inactive”.
In the case of `OCCOCCOCCOCCO`, the Potency result is “inactive”.
On the same count and under the same terms, the same measure for `CCCCCCCCCCCCCC(=O)O`: “inactive”; for `O=S(=O)(O)c1ccc2cc(O)ccc2c1`: “inactive”.
The same measure, in the same setting: the entry for `ClC1=C(Cl)C(Cl)(Cl)C(Cl)=C1Cl` is “inactive”; for `CCOC(=O)CC(=O)OCC` it is “inactive”; for `CCCCOCCOCCOC(C)=O` it is “inactive”.
As for `CCn1c2ccccc2c2cc(N)ccc21`, the Potency entry is “inactive”.
Regarding `C=CCCCCCCCCCC`, the Potency entry was “inactive”.
As for `CC1=C(/C=C/C(C)=C/C=C/C(C)=C/C(=O)O)C(C)(C)CCC1`, the Potency entry is “inactive”.
Consider `CCCCCNCCCCC`, for which the Potency result is “inactive”.
On to `O=C(CC(C(=O)OC1CCCCC1)S(=O)(=O)O)OC1CCCCC1` (centres undefined), for which the Potency result was “inactive”.
With `CN(C)CCOC(=O)COc1ccc(Cl)cc1`, the Potency result is “inactive”.
For `CCCN(CCC)C(=O)SCC`, the Potency entry was “inactive”.

For the origin of these results see PubChem BioAssay (Tox21).
